Measured values as given in PubChem BioAssay (Tox21).
Several values for one entry are separate records, joined by “and”; a condition that tells them apart may be missing. Identical values can stand only once. Records with an inconclusive call do not appear. More than one record can exist for a structure, and the calls need not agree. Activity calls are given as the source filed them. Unless noted, the call rests on the fitted dose curve; in most records, active means well fitted curve in the direction sought with a large enough effect in the repeat runs; inconclusive means weak or mixed curves; inactive means no such curve, though single readings can be large; an effect the other way counts as inactive or inconclusive.

How the values were obtained:
[1] = qHTS assay to identify small molecule antagonists of the estrogen receptor alpha (ER-alpha) signaling pathway using the BG1 cell line in the presence of 0.1 nM 17-beta-estradiol - cell viability counter screen (AID 1259241); further: nearly all actives have a fitted effect of over 40% in size
In short: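 CellTiter-Fluor read (30 min, 37C) on ER-alpha/ERE-luc VM7Luc4E2 cells; 22 hr compound treatment; agonist 0.1 nM E2 final; same-well multiplex.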

[2] = qHTS assay to identify small molecule antagonists of the androgen receptor (AR) signaling pathway using the MDA cell line in the presence of 0.5 nM R1881 - cell viability counter screen (AID 1259242); further: nearly all actives have a fitted effect of over 45% in size; further: potency means the concentration at half of the fitted maximal effect
In short: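 Live-cell protease activity was measured by CellTiter-Fluor fluorescence after 30 min. Before that, MDA-kb2 MMTV-luciferase cells had 16 hr at 37C without CO2, exposed to test compounds and 0.5 nM R1881 final.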

[3] = molecular target: Estrogen receptor (Homo sapiens) (UniProt P03372); assay: qHTS assay to identify small molecule antagonists of the estrogen receptor alpha (ER-alpha) signaling pathway using the BG1 cell line in the presence of 0.1 nM 17-beta-estradiol (AID 1259244); further: nearly all actives have a fitted effect of over 50% in size
In short: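 Luciferase luminescence (ONE-Glo, 30 min at room temperature) was read after 22 hr at 37C exposure to compounds plus 17beta-estradiol at 0.1 nM final. Cells were VM7Luc4E2 with endogenous ER-alpha and an ERE-driven luciferase, pre-cultured 5 days in hormone-depleted medium.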

[4] = qHTS assay to identify small molecule HDAC inhibitors (AID 1259364); further: nearly all actives have a fitted effect of over 45% in size; further: potency means the concentration at half of the fitted maximal effect
In short: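 Luminescence read after 30 min room-temperature HDAC-Glo incubation measures cellular class I/II HDAC activity. Compounds were applied for 2 hr at 37 C to HCT-116 wild-type cells seeded the day before.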

[5] = qHTS assay to identify small molecule HDAC inhibitors - cell viability counter screen (AID 1259365); further: series mostly up to about 92 µM; nearly all actives have a fitted effect of over 50% in size
In short: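 To flag cytotoxic hits, 1,500 wild-type HCT-116 cells per well, plated the day before, receive test compounds for 2hr at 37 C before CellTiter-Glo reagent and a luminescence read.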

[6] = qHTS assay to identify small molecule agonists of the sonic hedgehog signaling (Shh) pathway - cell viability counter screen (AID 1259366); further: nearly all actives have a fitted effect of over 50% in size; further: potency means the concentration at half of the fitted maximal effect
In short: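 Fluorescence from CellTiter-Fluor reports live cells in this counter screen. NIH/3T3-derived Gli1-Luc reporter cells receive test compounds for 24hr at 37C; reagent goes in at 23hr.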

[7] = qHTS assay to identify small molecule antagonists of the sonic hedgehog signaling (Shh) pathway - cell viability counter screen (AID 1259367); further: nearly all actives have a fitted effect of over 55% in size; further: potency means the concentration at half of the fitted maximal effect
In short: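 CellTiter-Fluor signal in conditioned medium-stimulated 3T3 Gli1-Luc cells, 23 hr compound exposure, 37C.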

[8] = qHTS assay to identify small molecule agonists of the sonic hedgehog signaling (Shh) pathway (AID 1259368; calls by dose curve;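 further: NIH/3T3-derived 3T3Gli1-Luc cells carrying a stable Gli1-driven firefly luciferase reporter; series mostly up to about 92 µM; nearly all actives have a fitted effect of over 15% in size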)
In short: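 Luminescence was read after 30 min at room temperature with luciferase reagent. Before that, 3T3Gli1-Luc cells (NIH/3T3 clone, stable Gli1-Luc reporter; 2,000/well) were exposed to compounds for 24 hr at 37C, 5% CO2, compounds being added 4 hr post-plating.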

[9] = qHTS assay to identify small molecule phospholipidosis (PLD) inducers (AID 1259344; active means well fitted curve in the direction sought with a large enough effect; an effect the other way counts as inactive or inconclusive)
In short: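 Accumulated phospholipid, stained red by LipidTOX during 24 h compound treatment of HepG2 cells at 37 C, is quantified from images as pit number and intensity, normalised per cell using Hoechst-stained nuclei.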

Measured: Potency

Estrogen receptor (Homo sapiens), sequence (P03372 whole entry, looked up): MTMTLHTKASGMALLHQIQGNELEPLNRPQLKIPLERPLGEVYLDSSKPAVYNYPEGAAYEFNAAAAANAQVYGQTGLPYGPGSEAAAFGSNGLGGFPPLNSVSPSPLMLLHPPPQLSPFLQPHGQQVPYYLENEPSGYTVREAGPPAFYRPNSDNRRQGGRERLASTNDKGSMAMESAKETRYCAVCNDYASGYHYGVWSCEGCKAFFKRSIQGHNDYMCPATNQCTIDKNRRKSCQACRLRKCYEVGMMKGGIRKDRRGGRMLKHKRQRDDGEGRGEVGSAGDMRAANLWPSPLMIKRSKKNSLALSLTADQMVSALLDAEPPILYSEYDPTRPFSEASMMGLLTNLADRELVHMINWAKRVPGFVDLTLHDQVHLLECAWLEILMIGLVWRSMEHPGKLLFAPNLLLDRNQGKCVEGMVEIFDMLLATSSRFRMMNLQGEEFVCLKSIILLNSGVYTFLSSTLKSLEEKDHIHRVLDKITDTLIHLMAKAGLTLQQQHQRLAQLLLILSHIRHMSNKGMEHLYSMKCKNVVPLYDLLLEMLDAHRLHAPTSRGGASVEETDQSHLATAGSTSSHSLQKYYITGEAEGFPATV

O=C(NC(=O)c1c(F)cccc1F)Nc1cc(Cl)c(F)c(Cl)c1F
not listed: [9]
inactive: all other assays above

NCCOS(=O)(=O)O
not listed: [9]
inactive: all other assays above

O=C1CC(=O)NC(=O)N1
not listed: [7] | [9]
inactive: all other assays above

CC(O)CCl (stereo not drawn)
not listed: [9]
inactive: all other assays above

CN(C)CCc1c[nH]c2cccc(OP(=O)(O)O)c12
not listed: [3] | [8]
inactive: all other assays above

O=P(O)(O)c1ccccc1
not listed: [7] | [9]
inactive: all other assays above

O=P(O)(O)CN(CP(=O)(O)O)CP(=O)(O)O
not listed: [9]
inactive: all other assays above

C1CN2CCC1CC2
not listed: [9]
inactive: all other assays above

CN(C)CCN(C)C
not listed: [9]
inactive: all other assays above

BrCC1CO1 (stereo not drawn)
not listed: [9]
inactive: all other assays above

O=C(Cl)c1ccccc1
not listed: [9]
inactive: all other assays above

Oc1ccc(Cc2ccc(O)cc2)cc1
not listed: [8] | [9]
inactive: all other assays above

CCCCOC(C)=O
not listed: [9]
inactive: all other assays above

CC(=O)CN(CC(C)=O)N=O
not listed: [9]
inactive: all other assays above

CCC(C)C(C)(COC(N)=O)COC(N)=O (stereo not drawn)
not listed: [9]
inactive: all other assays above

CS(=O)(=O)Cl
not listed: [9]
inactive: all other assays above

CCOc1cc(OP(=S)(OC)OC)nc(CC)n1
not listed: [9]
inactive: all other assays above

CCCC[N+](=O)[O-]
not listed: [7] | [9]
inactive: all other assays above

C=C(Cl)CCl
not listed: [9]
inactive: all other assays above

CCC(=O)OC1(c2ccccc2)CCN(C)CC1
not listed: [3] | [7] | [8]
inactive: all other assays above

C=CCCC#N
not listed: [9]
inactive: all other assays above

COC(=O)[C@@H](N)CCCN/C(N)=N/[N+](=O)[O-]
not listed: [3]
inactive: all other assays above

C=C1C[C@@H]2[C@H](CC[C@]3(C)C(=O)CC[C@@H]23)[C@@]2(C)C=CC(=O)C=C12
not listed: [3]
inactive: all other assays above

O=[N+]([O-])CCO
not listed: [3] | [8] | [9]
inactive: all other assays above

CON(C)C(=O)Nc1ccc(Br)c(Cl)c1
inactive: [1] | [2] | [5] | [6] | [7]
active: [4] 27.3 µM

COC1=CC(=O)O[C@@H](/C=C/c2ccccc2)C1
active: [4] 24.7 µM
inactive: [1] | [2] | [5] | [6]

CN1COCN(Cc2cnc(Cl)s2)/C1=N\[N+](=O)[O-]
not listed: [3] | [9]
inactive: all other assays above

CC(C)NCC(O)c1ccc([N+](=O)[O-])cc1 (stereo not drawn)
not listed: [3]
inactive: all other assays above

O=C1C2CC=CCC2C(=O)N1SC(Cl)(Cl)Cl (stereo not drawn)
inactive and 16.9 µM (active): [2]
inactive and 13.5 µM (active): [6] | [7]
not listed: [3]
inactive: all other assays above

BrCCc1ccccc1
not listed: [3] | [8] | [9]
inactive: all other assays above

NNCc1ccccc1
active: [4] 11.1 µM
inactive: [1] | [2] | [5] | [6] | [7]

CCC1(c2cccc(O)c2)CCCCN(C)C1 (stereo not drawn)
not listed: [3] | [7]
inactive: all other assays above

C[C@H](CN1CCOCC1)C(C(=O)N1CCCC1)(c1ccccc1)c1ccccc1
not listed: [3] | [6] | [7]
inactive: all other assays above

C#CC(C)(C)O
not listed: [3] | [8] | [9]
inactive: all other assays above

COc1ccc2c(C(=O)c3ccc(Cl)cc3)c(C)n(CC(=O)O)c2c1
not listed: [3] | [8]
inactive: all other assays above

C=CCN1CC[C@]23CCCC[C@H]2[C@H]1Cc1ccc(O)cc13
not listed: [3]
inactive: all other assays above
